# Hits are enriched below; roughly 2.4% of the tested compounds scored in any of these assays.
# Platelet DG rel – modulates dense granule release in human platelets | human platelet-rich plasma, SFLLRN dense granule ATP release, luminescence | inhibition, %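 (compounds screened at 7.5 µM in platelet-rich plasma)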 | 300,000 tested, 0.22% active;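 active = mean replicate score, as percent of positive control, at or above 50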
# SENP8 block-1 – blocks the human protease SENP8. Q96LD8. purified SENP8, Z-RLRGG-aminoluciferin cleavage, luminescence. inhibition, % at 10 µM. 330,000 tested, 1.2% active; in the data active = inhibition above about 50%
# SENP7 inh – SENP7 protease inhibition; 330,000 tested, 1.5% active; Q9BQF6; recombinant SENP7, Z-RLRGG-aminoluciferin luminescence, 40 min; inhibition, % at 5 µM;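 active = inhibition above about 50% at the single test dose, limit read from the data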
# Target sequence (Q9BQF6 706-1050 limits assumed): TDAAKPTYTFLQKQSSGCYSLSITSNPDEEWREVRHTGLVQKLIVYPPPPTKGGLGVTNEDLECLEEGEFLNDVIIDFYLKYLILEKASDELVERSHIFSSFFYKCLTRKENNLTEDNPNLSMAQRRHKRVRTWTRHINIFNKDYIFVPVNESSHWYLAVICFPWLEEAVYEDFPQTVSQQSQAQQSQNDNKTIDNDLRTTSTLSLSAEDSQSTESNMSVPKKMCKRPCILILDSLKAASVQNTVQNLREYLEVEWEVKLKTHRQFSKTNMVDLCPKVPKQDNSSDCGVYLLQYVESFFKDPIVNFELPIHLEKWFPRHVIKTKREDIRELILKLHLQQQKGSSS
# SENP8 block-2 – SENP8 (human) protease inhibition. 360,000 tested, 0.64% active. AID 602440. inhibition, % at 20 µM. recombinant SENP8, Nedd8 substrate fluorescence; in the data active = inhibition mostly above about 40%, no sharp cut-off; inactive = mostly below about 27%
# SENP6 inh – SENP6 protease inhibition. Recombinant SENP6 catalytic domain, aminoluciferin luminescence. AID 2599. inhibition, % at 10 µM. 330,000 tested, 1.8% active. Q9GZR1;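 active = inhibition above about 50% at the single tested dose, limit read from the data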
# SENP8 confirm – confirmation of human SENP8 protease inhibitors | 6,200 tested, 40% active | inhibition, % at 12.5 µM | Recombinant SENP8, Z-RLRGG-aminoluciferin luminescence, 60 min | shares compounds with SENP7 inh;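 active = mean inhibition across replicates above about 50%, limit read from the data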
# SENP6 conf – human SENP6 inhibition, confirmed | shares compounds with SENP7 inh | recombinant SENP6, Z-RLRGG-aminoluciferin luminescence | inhibition, % at 12.5 µM | 6,200 tested, 58% active
# SENP7 confirm – confirmation of human SENP7 protease inhibitors | 6,200 tested, 69% active | inhibition, % at 12.5 µM | recombinant SENP7, Z-RLRGG-aminoluciferin luminescence, 40 min | shares compounds with SENP7 inh
# Casp3 SENP sel – inhibits human caspase-3 in SENP selectivity test; shares compounds with SENP7 inh; purified caspase-3, Z-DEVD-aminoluciferin luminescence, 60 min; inhibition, % at 12.5 µM; 6,200 tested, 60% active;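 active = mean inhibition above about 50%, limit read from the data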
# Target sequence (P42574 28-227 limits assumed): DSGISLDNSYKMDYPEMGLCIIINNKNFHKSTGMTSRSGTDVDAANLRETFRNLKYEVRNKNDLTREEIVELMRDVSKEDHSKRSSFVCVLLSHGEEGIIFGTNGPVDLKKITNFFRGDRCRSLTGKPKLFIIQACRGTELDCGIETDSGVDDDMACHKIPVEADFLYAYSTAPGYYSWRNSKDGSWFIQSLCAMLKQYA
# Luc interf – luminescence interference (SENP counter-screen). shares compounds with SENP7 inh. Pre-incubated SENP8/Z-RLRGG-aminoluciferin, luciferase luminescence interference. inhibition, % at 12.5 µM. 6,200 tested, 39% active. AID 488919;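 active = mean inhibition above about 50% when retested at one dose, limit read from the data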
# Hits are given with their value; – = inactive; · = not tested or not shown.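 The calls were made as follows, unless noted: active = mean inhibition above about 50% in the one-dose retest (limit read from the data); inactive = the rest.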
SMILES,Platelet DG rel,SENP8 block-1,SENP7 inh,SENP8 block-2,SENP6 inh,SENP8 confirm,SENP6 conf,SENP7 confirm,Casp3 SENP sel,Luc interf
CCCn1c(-c2ccc(OC)cc2)nc2ccccc21,–,–,–,–,–,·,·,·,·,·
CCc1sc(C(=O)Nc2nccs2)cc1C,–,68,80,–,80,83,81,96,79,–
O=C1/C(=C\c2ccc3ccccc3c2)CCCc2ccccc21,–,–,–,–,–,·,·,·,·,·
O=C1/C(=C/c2cccnc2)SC(=S)N1Nc1ccccc1,–,–,–,–,–,·,·,·,·,·
CCn1c(=NC(=O)c2cccc(N3C(=O)CCC3=O)c2)sc2c(C)ccc(OC)c21,–,–,–,–,–,·,·,·,·,·
C[C@H](O)[C@@H]1CN2CCc3c([nH]c4ccccc34)[C@@H]2C[C@@H]1N(C)C(=S)Nc1ccc(C#N)cc1,·,·,·,–,·,·,·,·,·,·
CCC(C)Sc1ccc([C@H]2N[C@@](C)(C(=O)OC)[C@H]3C(=O)N(CC)C(=O)[C@@H]23)cc1OC (some centres not stated),·,–,–,–,–,·,·,·,·,·
O=C(Nc1cc(S(=O)(=O)N2CCCC2)ccc1Cl)c1cc(F)c(F)c(F)c1F,·,–,–,–,–,·,·,·,·,·
N#Cc1ccccc1CSc1ccc(-c2nc3ccccc3[nH]2)cn1,–,–,–,–,64.3,66.8,63.0,79.9,–,53.2
COc1cccc(C=NNC(=O)CCCC(=O)NN=Cc2cccc(OC)c2)c1,·,·,·,–,·,·,·,·,·,·
CC(C)NC(=O)C1(C)CCCN1C(=O)c1cc(C#N)cs1 (configuration not stated),·,·,·,–,·,·,·,·,·,·
CCCCn1c(O)c(/C=C2\C=NN=C2c2ccccc2)sc1=S,–,–,–,–,–,·,·,·,·,·
Cc1ccc(-c2nc3ccccc3[nH]2)s1,59,93,97,–,97,96,96,100,96,95
O=C1C(Cl)=C(NCc2cccnc2)C(=O)c2ccccc21,–,–,–,86,60,–,72,–,66,–
O=C(Cc1cc(=O)[nH][nH]1)N/N=C/c1c(F)cccc1Cl,–,–,–,–,–,·,·,·,·,·
CC(=O)CSc1ccc(-c2nc3ccccc3[nH]2)cn1,–,–,72.7,–,78.4,70.5,67.0,88.1,85.6,71.8
CSc1ccc(C2N=C(c3ccccc3)NO2)cc1 (configuration not stated),–,–,–,–,61,–,–,–,–,–
Cc1ccc(S(=O)(=O)NC(C)C(=O)OCC(=O)Nc2sccc2C(N)=O)cc1 (configuration not stated),·,·,·,–,·,·,·,·,·,·
O=CN/C=C/c1cccc(O)c1,·,·,·,–,·,·,·,·,·,·
CC(Sc1nnc(COc2ccc(Cl)cc2)n1Cc1ccco1)C(=O)N1CCNC1=O (configuration not stated),·,–,–,–,–,·,·,·,·,·
Cc1cc(C)c2nc3nc(C)c(C)cc3c(N)c2c1,–,–,–,–,–,·,·,·,·,·
O=C1CCCCC1Sc1nnc(-c2ccc3c(c2)OCO3)o1 (configuration not stated),–,68.2,73.1,–,80.4,72.1,72.3,93.0,88.6,76.9
Cc1ccc(C(=O)Nc2nc(C)c(C(=O)Nc3ccc4c(c3)CCC4)s2)cc1,–,–,–,–,66,–,–,65,–,–
O=C(COC(=O)c1ccccc1SCC(=O)NC1CCS(=O)(=O)C1)NC1CCS(=O)(=O)C1 (configuration not stated),–,–,–,–,–,·,·,·,·,·
O=C(N/N=C/c1ccccc1)c1[nH]ncc1Br,–,86.0,94.9,–,91.4,88.9,88.0,98.2,94.8,–
SMILES,Platelet DG rel,SENP8 block-1,SENP7 inh,SENP8 block-2,SENP6 inh,SENP8 confirm,SENP6 conf,SENP7 confirm,Casp3 SENP sel,Luc interf
Cn1c(=O)c2c(O)c(Cc3ccccc3)c(=O)[nH]c2n(C)c1=O,–,–,–,–,61,–,–,66,64,–
Cc1c(Cl)cn2c(=O)cc(CN3CCN(c4ccc(F)cc4)CC3)nc2c1Cl,–,–,–,·,–,·,·,·,·,·
O=C(O)c1ccc(Nc2cc(Cl)c3nonc3c2[N+](=O)[O-])cc1,–,–,–,–,–,·,·,·,·,·
CC(=O)N(C)c1ccc(N=NC2C(=O)N(C(N)=S)N=C2C)cc1 (configuration not stated),–,77,80,–,–,86,84,97,95,87
Clc1ccccc1-c1nnc(-c2ccccc2Cl)o1,–,77.0,–,–,82.6,79.2,82.9,93.9,69.0,50.2
COC(=O)c1c(C)cc(C)c2c1CC(C)(C)C2=O,–,–,–,–,–,·,·,·,·,·
NS(=O)(=O)c1ccc(NN=C2CCCCC2)c([N+](=O)[O-])c1,–,–,–,–,–,·,·,·,·,·
CCOc1ccc(/C=C/C(=O)CCC(=O)O)cc1,–,–,63,–,70,66,53,84,–,72
CC1CCCCC1NC(=O)C(Cc1ccccc1)NS(=O)(=O)c1cccs1 (configuration not stated),–,–,–,–,–,·,·,·,·,·
Cc1cccc(C)c1N(CC(=O)NC1CCCCC1)C(=O)c1csnn1,–,–,–,–,–,·,·,·,·,·
O=C(Nc1cccc(C(=O)Nc2ccc(Cl)cn2)c1)c1ccccc1,–,–,–,–,–,·,·,·,·,·
O=c1nc(Nc2ccccc2)oc2ccccc12,–,–,–,–,–,·,·,·,·,·
CC1(C(=O)NS(=O)(=O)c2ccc(C#N)cc2)CCN1C(=O)Cc1ccccc1Cl (configuration not stated),·,·,·,–,·,·,·,·,·,·
CC1CCN(c2cc(N(C)CCO)c([N+](=O)[O-])c3nonc23)CC1,–,–,90,–,–,–,–,–,–,–
CCc1ccc(C(=O)/C=C2\Sc3ccccc3NC2=O)cc1,–,–,–,–,70,69,68,88,61,–
Cc1ccc(-c2cc(C(=O)N3CCCCCC3)no2)cc1,–,–,–,–,61,–,–,–,–,–
COc1ccc(NC(=O)c2csc3c2CCCC3)cc1,–,–,50,–,–,–,–,75,–,–
Cc1ccc(C)c(NC(=O)c2cc(-c3cc(C)ccc3O)n[nH]2)c1,–,–,66,–,–,–,–,82,–,–
COc1ccc(/C=C/c2nc3ccccc3c(=O)o2)cc1,–,84,78,–,90,71,71,83,63,65
N#Cc1c(N)n(CCc2ccc(F)cc2)c2nc3ccccc3nc12,–,–,–,–,62,–,–,–,–,–
CCOc1ccc2nc(NC(=O)c3ccccn3)sc2c1,81,94,98,–,97,–,78,85,87,–

# Source: PubChem BioAssay (several laboratories)
